The values below come from PubChem BioAssay (NCATS).

Inconclusive results are not listed. The source made the active and inactive calls. Unless noted, the call rests on the fitted dose curve; in most records, active means well fitted curve in the direction sought with a large enough effect; inconclusive means small, poorly fitted or top-dose-only effect, or another doubt; inactive means no such curve, though single readings can be large; an effect the other way counts as inactive or inconclusive.

The nature of test [1]: NCATS anti-infectives library activity on HEK293 viability as a counter-qHTS vs the C. elegans viability qHTS (AID 1745854).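 Further: HEK293 cells exposed to compounds for 24 hr before the viability read; on the % scale 0 is the no-effect control and ±100 the full control effect.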 Put shortly: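 Compound titrations (final up to 41.7 uM) were incubated with HEK293 cells for 24 hr at 37C under 5% CO2. Viable cells were quantified with CellTiter-Glo after 10 min at ambient temperature.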
A general note: In qHTS, concentration-response curves come from the screen itself.

Test [2] is described as follows: Viability counterscreen for antagonist of constitutive androstane receptor (CAR) against the NCATS DSHEA and TCM libraries (AID 1794837).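 Further: compound exposure lasted 24 h before viability reading; 0% is about no effect.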 Put shortly:
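HepG2-CYP2B6-hCAR cells (2,500/well) were allowed to attach for 5 h, then exposed to compounds with 48 uM CITCO for 24 h at 37C. Viability was read by CellTiter-Fluor fluorescence after 1 h.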
A general note: A counterscreen serves to expose hits that act by an unwanted route or on another target.

Test [3] in a line: Viability counterscreen for agonist of constitutive androstane receptor (CAR) against the NCATS DSHEA and TCM libraries (AID 1794838). Further: 0% is about no effect. In a few lines:
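HepG2-CYP2B6-hCAR cells (2,500/well) attached 5 h, then got compounds plus 0.75 uM PK11195 final. After 24 h at 37C, viability read by CellTiter-Fluor fluorescence (Ex/Em 405/540 nm).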

Test [4] has as its target Nuclear receptor subfamily 1 group I member 3 (Homo sapiens) (UniProt Q14994). Put plainly: Primary qHTS for agonist of constitutive androstane receptor (CAR) against the NCATS DSHEA and TCM libraries (AID 1794839).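 Further: HepG2 cells expressing human CAR with a CYP2B6 reporter plus PK11195 antagonist; 0% is about no effect.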 In a few lines:
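HepG2-CYP2B6-hCAR cells (2,500/well) were attached for 5 h, then treated for 24 h at 37 °C with compounds plus 0.75 µM PK11195. Luciferase luminescence (ONE-Glo) was read, with CellTiter-Fluor viability (Ex/Em 405/540 nm).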

The nature of test [5]: HepG2 viability counterscreen (readout 1: protease activity) against the NCATS DSHEA and TCM libraries (AID 1794841).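 Further: cells exposed to compounds for about 24 h before the protease read; 0% is about no effect.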 In a few lines:
(§1)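 HepG2 cells (1,000 cells/well) attached ~4 h, then treated ~24 h at 37C with substances. Protease activity read by GF-AFC (25 uM final, 30 min, Ex/Em 380/510 nm); ATP content then by CellTiter-Glo luminescence.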

Test [6] deals with Cytochrome P450 3A4 (Homo sapiens) (UniProt P08684). Put plainly: qHTS for inhibitors of CYP3A4 against the NCATS DSHEA and TCM libraries (AID 1919971).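 Further: on the % scale 0 is the no-effect control and ±100 the full control effect; inhibition lowers luminescence from luciferin made by CYP3A4.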 In a few lines: (§2)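 Isoform-specific enzyme and substrate levels; enzyme-free wells as background. Reaction: 1x NADPH regenerating system, 30-45 min, room temperature, shielded from light; luminescent detection reagent added, 30 min.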

For test [7], the target named is Cytochrome P450 2D6 (Homo sapiens) (UniProt P10635). Put plainly: qHTS for inhibitors of CYP2D6 against the NCATS DSHEA and TCM libraries (AID 1919972). Further: on the % scale 0 is the no-effect control and ±100 the full control effect. In a few lines: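 qHTS, concentration–response format with most substances from 19.5 nM. CYP2D6 + pro-luciferin substrate, 15 min with compound, then 1x NADPH regen, 30–45 min RT dark. Glo detection 30 min, luminescence. Quinidine control.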

The target in test [8] is Cytochrome P450 2C9 (Homo sapiens) (UniProt P11712). Put plainly: qHTS for inhibitors of CYP2C9 against the NCATS DSHEA and TCM libraries (AID 1919973). Further: potency means the concentration at half of the fitted maximal effect. Put shortly:
as §2

Test [9] is described as follows: KB-3-1 P-gp reporter qHTS against the NCATS DSHEA and TCM libraries (AID 1919975). Further: 0% is about no effect. Put shortly: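 Parental KB-3-1 human cervical adenocarcinoma cells (500 cells/well, DMEM + 10% FBS) were treated with substances for ~72 h at 37C; viability was read by CellTiter-Glo luminescence.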
The target in test [10] is Cytochrome P450 1A2 (Homo sapiens) (UniProt P05177). Put plainly: qHTS for inhibitors of CYPIA2 against the NCATS DSHEA and TCM libraries (AID 1919976).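 Further: light from luciferin formed by CYP1A2 from a pro-luciferin substrate; series mostly up to about 37 µM; on the % scale 0 is the no-effect control and ±100 the full control effect.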 In a few lines:
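Furafylline served as the plate control. Compounds met CYP1A2 and pro-luciferin substrate 15 min before NADPH regeneration solution (1x) was added; after 30-45 min at RT, P450-Glo reagent was added for 30 min and luminescence was measured.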

Test [11] is described as follows: qHTS Counterscreen for compound interference against the NCATS DSHEA and TCM libraries (AID 1919978). Further: % of control where 0% means no effect. As to conditions: firefly luciferase detection reagent interference, luminescence. Put shortly: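 D-luciferin (1 uM final) or 100 mM potassium phosphate buffer alone was preincubated 15 min at RT with compounds (19.5 nM to 39.8 uM final). Luciferin detection reagent was then added and luminescence read after 30 min at RT.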

Test [12] is described as follows: Dual reporter qHTS for agonist of Pregnane X Receptor (hPXR) against the NCATS DSHEA and TCM libraries: Fluorescence readout (AID 1920058). Further: 0% is about no effect. Put shortly: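 In this qHTS counter-read, reporter-bearing HepG2 cells in charcoal-stripped serum received substances for approximately 24 h before viability was assessed fluorometrically with CellTiter-Fluor.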
Test [13] addresses Nuclear receptor subfamily 1 group I member 2 (Homo sapiens) (UniProt O75469). Put plainly: Dual reporter qHTS for agonist of Pregnane X Receptor (hPXR) against the NCATS DSHEA and TCM libraries: Luminescence readout (AID 1920059). Further: 0% is about no effect. In a few lines: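 hPXR-LucHepG2 cells in phenol red-free DMEM with 5% charcoal-stripped FBS, 2000 cells/well, attached 5 h, then exposed 24 h at 37C to compounds; rifampicin as positive agonist control (2.8 nM–92 uM). Luciferase luminescence read.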

For test [14] the target is unchanged. Put plainly: Dual reporter qHTS for antagonist of Pregnane X Receptor (hPXR) against the NCATS DSHEA and TCM libraries: Luminescence Readout (AID 1920060).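 Further: HepG2 cells carrying hPXR luciferase reporter stimulated with rifampicin at 2 µM; 0% is about no effect.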 Put shortly: (§3)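 hPXR-Luc HepG2 cells exposed 24 h at 37 C to compounds with 2 uM rifampicin in antagonist mode; luciferase luminescence measured by ONE-Glo, with CellTiter-Fluor viability read beforehand.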

A short description of test [15]: Dual reporter qHTS for antagonist of Pregnane X Receptor (hPXR) against the NCATS DSHEA and TCM libraries: Fluorescence Readout (AID 1920061). Further: 0% is about no effect. In a few lines:
as §3

The nature of test [16]: NCATS anti-infectives library activity on the primary C. elegans qHTS viability assay (AID 1745855; calls by dose curve; further: potency means the concentration at half of the fitted maximal effect). In a few lines:
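Titration-based screen in worms: eggs hatched overnight in M9, L1 larvae fed TOP10 capsules in S medium with compound, incubated 21 °C for 7 days; fluorescent objects gated by size and intensity at days 0, 3 and 7.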

A short description of test [17]: HepG2 viability counterscreen (readout 2: ATP content) against the NCATS DSHEA and TCM libraries (AID 1794840).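 Further: HepG2 cells exposed to substances for about 24 h; 0% is about no effect.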 Put shortly:
as §1

The target of test [18] is Cytochrome P450 2C19 (Homo sapiens) (UniProt P33261). Put plainly: qHTS for inhibitors of CYP2C19 against the NCATS DSHEA and TCM libraries (AID 1919974).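 Further: luminescence from luciferin released by CYP2C19 oxidation of a pro-luciferin substrate.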 Further: potency means the concentration at half of the fitted maximal effect. In a few lines: as §2
The target in test [19] is Glutathione peroxidase 1 (Homo sapiens) (UniProt P07203). Put plainly: Primary qHTS Assay for Inhibitors of Recombinant Selenoprotein Glutathione Peroxidase 1 (GPX1) (AID 1845191). Further: nearly all actives have a fitted effect of over 65% in size. In a few lines: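 GPX1 10 nM, GR 100 nM, GSH 1 mM, NADPH 0.5 mM, CHP 0.5 mM (final). 30-min cpd preincubation, RT. Ex340/Em450 read t=0, t=15 min.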
In test [20] the target is Phospholipid hydroperoxide glutathione peroxidase GPX4 (Homo sapiens) (UniProt P36969). Put plainly: Primary qHTS Assay for Inhibitors of Recombinant Selenoprotein Glutathione Peroxidase 4 (GPX4) (AID 1845192). Further: nearly all actives have a fitted effect of over 65% in size. Put shortly: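 qHTS, GR-coupled: GPX4 200 nM + cpd 30 min RT → GSH 1 mM, NADPH 0.5 mM, GR 100 nM → CHP 0.5 mM start; fluor 340/450 at t0 and t15 min; no-enzyme wells as control.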

Test [21] in a line: qHTS drug screen for cell cycle checkpoint inhibitors in PARPi-resistant BRCA-mutant ovarian cancer cell lines. (AID 1963452; calls by dose curve). Particulars: PEO1/OlaR viability, CellTiter-Glo luminescence, 96 h, stronger effect = lower value. Put shortly: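 PEO1, PEO4 and PEO1/OlaR ovarian cancer cells, 600 per well, exposed 96 h at 37C to a dilution series. Viability read by CellTiter-Glo luminescence, normalized to DMSO and empty wells; activity summarized as Z-AUC.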

Nuclear receptor subfamily 1 group I member 2 (Homo sapiens), sequence (O75469 whole entry, looked up): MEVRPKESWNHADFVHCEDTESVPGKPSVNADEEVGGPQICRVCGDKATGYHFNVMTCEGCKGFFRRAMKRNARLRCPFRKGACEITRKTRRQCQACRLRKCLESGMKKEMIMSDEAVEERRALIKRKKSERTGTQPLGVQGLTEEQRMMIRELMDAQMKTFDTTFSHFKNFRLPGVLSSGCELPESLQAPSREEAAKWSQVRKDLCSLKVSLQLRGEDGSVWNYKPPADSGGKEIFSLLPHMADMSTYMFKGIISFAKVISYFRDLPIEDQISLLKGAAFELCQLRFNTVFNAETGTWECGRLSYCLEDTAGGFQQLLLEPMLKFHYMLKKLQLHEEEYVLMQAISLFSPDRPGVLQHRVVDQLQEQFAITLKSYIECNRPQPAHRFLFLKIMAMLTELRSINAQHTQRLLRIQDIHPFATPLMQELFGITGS
Glutathione peroxidase 1 (Homo sapiens), sequence (P07203 whole entry, looked up): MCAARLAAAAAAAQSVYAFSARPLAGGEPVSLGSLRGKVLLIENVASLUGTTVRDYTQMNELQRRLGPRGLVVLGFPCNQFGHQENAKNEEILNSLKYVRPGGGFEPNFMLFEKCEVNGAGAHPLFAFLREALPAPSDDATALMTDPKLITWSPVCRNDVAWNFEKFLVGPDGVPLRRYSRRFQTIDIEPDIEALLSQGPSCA
Cytochrome P450 2D6 (Homo sapiens), sequence (P10635 whole entry, looked up): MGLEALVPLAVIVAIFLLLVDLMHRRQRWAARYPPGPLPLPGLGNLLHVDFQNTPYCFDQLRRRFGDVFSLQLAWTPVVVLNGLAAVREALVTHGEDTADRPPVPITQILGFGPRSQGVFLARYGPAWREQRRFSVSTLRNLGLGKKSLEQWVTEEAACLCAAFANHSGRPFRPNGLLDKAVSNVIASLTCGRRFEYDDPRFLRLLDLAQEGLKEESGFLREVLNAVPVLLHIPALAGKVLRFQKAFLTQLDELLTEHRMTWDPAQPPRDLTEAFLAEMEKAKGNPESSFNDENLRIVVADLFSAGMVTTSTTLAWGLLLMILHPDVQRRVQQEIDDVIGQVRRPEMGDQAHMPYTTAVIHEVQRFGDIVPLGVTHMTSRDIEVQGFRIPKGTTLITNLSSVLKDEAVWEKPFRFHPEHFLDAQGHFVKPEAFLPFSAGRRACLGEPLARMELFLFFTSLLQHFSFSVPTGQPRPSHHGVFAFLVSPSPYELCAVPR
Cytochrome P450 3A4 (Homo sapiens), sequence (P08684 whole entry, looked up, canonical isoform): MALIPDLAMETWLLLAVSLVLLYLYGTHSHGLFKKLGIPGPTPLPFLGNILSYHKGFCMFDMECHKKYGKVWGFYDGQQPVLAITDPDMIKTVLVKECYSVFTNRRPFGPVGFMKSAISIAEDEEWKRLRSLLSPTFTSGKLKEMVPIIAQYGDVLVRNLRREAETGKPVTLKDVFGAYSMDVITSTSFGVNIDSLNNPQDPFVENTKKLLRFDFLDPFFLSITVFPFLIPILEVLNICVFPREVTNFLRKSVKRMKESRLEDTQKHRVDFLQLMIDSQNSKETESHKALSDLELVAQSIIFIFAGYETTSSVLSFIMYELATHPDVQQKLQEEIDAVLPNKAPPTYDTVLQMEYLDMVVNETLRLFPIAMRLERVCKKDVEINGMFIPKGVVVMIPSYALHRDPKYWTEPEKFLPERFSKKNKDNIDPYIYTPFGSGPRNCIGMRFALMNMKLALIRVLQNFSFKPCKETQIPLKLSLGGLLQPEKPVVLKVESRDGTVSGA
Cytochrome P450 2C19 (Homo sapiens), sequence (P33261 whole entry, looked up): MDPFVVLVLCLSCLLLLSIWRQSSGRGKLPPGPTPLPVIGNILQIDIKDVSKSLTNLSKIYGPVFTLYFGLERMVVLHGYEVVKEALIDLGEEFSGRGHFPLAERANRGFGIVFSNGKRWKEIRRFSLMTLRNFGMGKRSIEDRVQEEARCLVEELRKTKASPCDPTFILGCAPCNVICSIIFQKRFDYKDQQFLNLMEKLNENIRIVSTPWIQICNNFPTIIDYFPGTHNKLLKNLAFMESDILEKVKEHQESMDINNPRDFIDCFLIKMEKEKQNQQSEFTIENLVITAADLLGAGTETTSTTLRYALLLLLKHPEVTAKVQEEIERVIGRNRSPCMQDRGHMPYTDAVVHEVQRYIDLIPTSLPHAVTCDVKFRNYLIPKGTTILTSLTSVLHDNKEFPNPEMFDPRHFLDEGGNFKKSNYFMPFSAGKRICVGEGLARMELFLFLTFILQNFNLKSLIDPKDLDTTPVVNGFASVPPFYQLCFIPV
Nuclear receptor subfamily 1 group I member 3 (Homo sapiens), sequence (Q14994 whole entry, looked up): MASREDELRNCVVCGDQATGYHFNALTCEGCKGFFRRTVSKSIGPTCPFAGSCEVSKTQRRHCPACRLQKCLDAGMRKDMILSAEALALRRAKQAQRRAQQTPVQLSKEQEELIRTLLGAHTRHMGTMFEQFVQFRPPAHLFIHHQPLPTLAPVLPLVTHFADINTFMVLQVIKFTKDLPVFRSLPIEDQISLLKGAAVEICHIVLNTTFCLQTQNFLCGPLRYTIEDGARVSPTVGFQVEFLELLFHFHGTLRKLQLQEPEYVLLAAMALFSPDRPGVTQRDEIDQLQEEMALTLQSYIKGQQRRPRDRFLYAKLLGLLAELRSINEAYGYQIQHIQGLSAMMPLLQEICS
Cytochrome P450 1A2 (Homo sapiens), sequence (P05177 whole entry, looked up): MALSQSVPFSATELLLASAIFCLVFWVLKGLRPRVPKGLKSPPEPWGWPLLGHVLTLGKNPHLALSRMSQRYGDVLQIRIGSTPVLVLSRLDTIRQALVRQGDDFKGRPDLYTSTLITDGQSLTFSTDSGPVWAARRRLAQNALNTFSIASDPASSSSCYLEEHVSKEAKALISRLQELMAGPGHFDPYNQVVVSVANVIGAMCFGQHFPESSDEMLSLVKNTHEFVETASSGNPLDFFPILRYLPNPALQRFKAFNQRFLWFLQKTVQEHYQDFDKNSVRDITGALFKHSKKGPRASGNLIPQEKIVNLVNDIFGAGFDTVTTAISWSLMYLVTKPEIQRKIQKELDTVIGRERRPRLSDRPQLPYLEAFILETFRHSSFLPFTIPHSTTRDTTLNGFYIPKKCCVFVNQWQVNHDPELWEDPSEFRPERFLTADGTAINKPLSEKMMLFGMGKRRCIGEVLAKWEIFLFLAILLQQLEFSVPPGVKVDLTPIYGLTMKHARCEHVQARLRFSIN
Phospholipid hydroperoxide glutathione peroxidase GPX4 (Homo sapiens), sequence (P36969 whole entry, looked up): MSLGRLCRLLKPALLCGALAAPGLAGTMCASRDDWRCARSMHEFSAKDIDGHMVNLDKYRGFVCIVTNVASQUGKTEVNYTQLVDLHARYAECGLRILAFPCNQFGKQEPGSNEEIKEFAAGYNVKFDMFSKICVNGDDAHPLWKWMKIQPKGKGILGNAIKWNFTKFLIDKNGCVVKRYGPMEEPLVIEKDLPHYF
Cytochrome P450 2C9 (Homo sapiens), sequence (P11712 whole entry, looked up): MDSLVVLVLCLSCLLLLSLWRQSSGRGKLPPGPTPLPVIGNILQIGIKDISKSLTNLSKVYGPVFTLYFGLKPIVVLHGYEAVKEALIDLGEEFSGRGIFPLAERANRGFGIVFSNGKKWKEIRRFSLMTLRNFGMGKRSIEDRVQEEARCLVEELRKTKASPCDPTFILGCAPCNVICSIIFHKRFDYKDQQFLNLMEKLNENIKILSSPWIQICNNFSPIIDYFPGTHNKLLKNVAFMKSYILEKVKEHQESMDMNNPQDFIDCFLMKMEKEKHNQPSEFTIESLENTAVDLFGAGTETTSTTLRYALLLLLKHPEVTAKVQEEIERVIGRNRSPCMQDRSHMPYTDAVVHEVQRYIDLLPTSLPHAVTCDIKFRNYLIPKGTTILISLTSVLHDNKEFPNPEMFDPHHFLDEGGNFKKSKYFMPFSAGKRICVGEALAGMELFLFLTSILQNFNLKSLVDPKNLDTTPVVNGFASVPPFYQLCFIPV

As to `O=C(/C=C/c1ccc(O)c(O)c1)O[C@H]1[C@H](O)C[C@](O)(C(=O)O)C[C@H]1OC(=O)/C=C/c1ccc(O)c(O)c1`, the Potency entry in [1], in test [4], in test [6], in [7], in test [10] and in [13] was “inactive” throughout. Further, the molecule was called inactive in [2], in test [3], in test [5], in test [9], in test [12] and in test [14]. For the same molecule, the result in test [15] was inactive. Besides, the Potency in test [8] is 15.8 µM (active). Besides, the max response in test [11] is -1.54% (inactive).

For `CC(=O)N[C@@H](CC(C)C)C(=O)N[C@@H](CC(C)C)C(=O)N[C@H](C=O)CCCN=C(N)N`, the Potency result in test [1] and in [16] was “inactive” in each case.

On to `C[C@H]1O[C@@H](O[C@H]2CC[C@@]3(C)C(CC[C@]4(C)[C@@H]3C=CC3=C5CC(C)(C)CC[C@]5(CO)[C@H](O)C[C@@]34C)[C@]2(C)CO)[C@H](O)[C@@H](O[C@@H]2O[C@H](CO)[C@@H](O)[C@H](O)[C@@H]2O)[C@H]1O` (some centres undefined), for which the Potency entry in test [1] and in test [16] was “inactive” throughout.

`CC(C)[C@H](NC(=O)OCc1ccccc1)C(=O)N[C@@H](C)C(=O)N[C@@H](CC(=O)O)C(=O)CF`: the Potency entry in [1] and in test [16] was “inactive” in each case.

On to `O=c1c(O[C@@H]2O[C@H](CO)[C@H](O)[C@H](O)[C@H]2O)c(-c2ccc(O)c(O)c2)oc2cc(O)cc(O)c12`, for which the Potency entry in [1], in test [7] and in test [13] was “inactive” in each case. The call in test [2], in test [3], in test [17], in test [5], in test [9] and in test [12] was inactive. For the same molecule, the result in test [14] and in [15] was inactive. The Potency in test [8] was 7.94 µM (active); in test [18], 3.55 µM (active). Besides, the max response in test [11] is 1.88% (inactive).

Consider `CC(C)(C)c1cc(C(=O)/C(C#N)=N/Nc2cccc(Cl)c2)no1`, for which the Potency entry in [1] is “inactive”. In addition, in test [16], the Potency was 14.5 µM (active).

Regarding `CCCCCCCCCCCCCCCCOc1nc2ccc(C)cc2c(=O)o1`, the Potency entry in [1] and in [19] was “inactive” throughout.

Take `CCCCC(=O)N(Cc1ccc(-c2ccccc2-c2nn[nH]n2)cc1)[C@H](C(=O)O)C(C)C`: the Potency entry in test [1] and in test [19] was “inactive” each time.

Regarding `O=C1CCC[C@@H]2[C@@H]3CCC[N@+]4([O-])CCC[C@H](CN12)[C@H]34`, the Potency result in test [1], in test [19] and in test [20] was “inactive” in each case. Moreover, the figures for the Z-AUC in [21], in test [21] (measured here: PEO1 parental Z-AUC) and in test [21] (measured here: PEO4 Z-AUC) were 1.48 (inactive), 0.635 and 0.881, respectively.

In the case of `Cc1cccc(C)c1N(CC(=O)Nc1ccc(-c2ncon2)cc1)C(=O)C1CCS(=O)(=O)CC1`, the Potency entry in [1] and in test [16] was “inactive” in each case.

Take `NC(=O)[C@@H]1CC[C@@H]2CN1C(=O)N2OS(=O)(=O)O`: the Potency entry in test [1], in test [19] and in [20] was “inactive” throughout.

In the case of `O=C(NO)c1cccc(C(=O)NCCc2ccccc2)c1`, the Potency result in test [1] and in [16] was “inactive” in each case.

Consider `O=C(/C=C/c1ccc(O)c(O)c1)O[C@@H]1CC(O)(C(=O)O)C[C@@H](OC(=O)/C=C/c2ccc(O)c(O)c2)C1O` (some centres undefined), for which the Potency entry in [1], in test [4], in test [6], in test [7], in test [18] and in [10] was “inactive” throughout. For the same molecule, the Potency result in [13] was “inactive”. Also, the call in test [2], in [3], in test [17], in test [5], in [12] and in test [14] was inactive. Further, the molecule was classed as inactive in test [15]. The max response in [11] was 3.46% (inactive).
